An excerpt weighted towards active compounds, which were near 5.4% of everything screened.
VACV mCherry inh – qHTS for Stage-Specific Inhibitors of Vaccinia Orthopoxvirus: mCherry Reporter Primary qHTS | Vaccinia virus mCherry reporter infection, fluorescence | Potency, µM (titrated, usually from 36.5 µM), for the others: at the highest dose activity change, negative = inhibition, usual class: inhibitors | 310,000 tested, 0.63% active; calls by dose curve; tested in A549 cells; further: nearly all actives have a fitted effect of over 35% in size
Sm TGR block – qHTS Assay for the Inhibitors of Schistosoma Mansoni Peroxiredoxins. Schistosoma mansoni thioredoxin glutathione reductase (TGR), Q962Y6. 360,000 tested, 3% active. Potency, µM (doses to about 114 µM), for inactives: top-dose activity change, negative = inhibition, most hits filed as inhibitors. purified TGR, DTNB reduction, TNB absorbance 405 nm; active means well fitted inhibition curve with a large enough effect; inconclusive means small, poorly fitted or top-dose-only effect; inactive means no such curve, though single readings can be large or run the other way; further: nearly all actives have a fitted effect of over 60% in size
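Kinetic colorimetric format: TGR-catalysed, NADPH-driven DTNB reduction monitored via TNB absorbance. Enzyme dispensed at 20 nM; compound exposure 15 min at room temperature before reaction start.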
LASV entry inh – qHTS for Inhibitors of binding or entry into cells for Lassa Virus; Lassa virus pseudotype entry inhibition, cell reporter; Potency, µM (highest dose often 37.9 µM), without a hit: at the top dose activity change, negative = inhibition, hits mostly inhibitors; 300,000 tested, 1.2% active; AID 540256, 2011; calls by dose curve; tested in HEK293 cells; further: nearly all actives have a fitted effect of over 50% in size
VACV Venus inh – qHTS for Stage-Specific Inhibitors of Vaccinia Orthopoxvirus: Venus Reporter Primary qHTS; Vaccinia virus Venus reporter expression, fluorescence; Potency, µM (series often up to 36.5 µM), inactives show top-dose activity change, negative = inhibition, usual class: inhibitors; 330,000 tested, 0.46% active; AID 720580, 2013; calls by dose curve; tested in A549 cells; further: nearly all actives have a fitted effect of over 30% in size
Marburg entry inh – qHTS for inhibitors of binding or entry into cells for Marburg Virus; Marburg virus pseudotyped entry inhibition, cell reporter; Potency, µM (titrated, usually from 37.8 µM), for inactives: top-dose activity change, negative = inhibition, actives largely listed as inhibitors; 300,000 tested, 1.8% active; AID 540276, 2011; calls by dose curve; tested in HEK293 cells
FMDV inh – High Throughput Screening for Foot and Mouth Disease Virus Antivirals. FMDV antiviral cell-based qHTS. Potency, µM (highest dose often 57.9 µM), without a hit: at the top dose activity change, negative = inhibition, actives largely listed as inhibitors. AID 1159524, 2015. 410,000 tested, 1.2% active; calls by dose curve; tested in HEK293T cells; further: read-out not given here; nearly all actives have a fitted effect of over 45% in size
An asterisk follows results filed as active; i = inactive; ? = inconclusive; · = no result shown; [ ] = dose if it differs, or a comment. On the % scale 0 is the no-effect control and ±100 the full control effect; potency means the concentration at half of the fitted maximal effect.

SMILES	VACV mCherry inh	Sm TGR block	LASV entry inh	VACV Venus inh	Marburg entry inh	FMDV inh
Cc1ccc(NC(=O)CCNS(=O)(=O)c2ccc3c(c2)CCN3C(=O)C2CC2)c(Cl)c1	-8%	?	-5%[46.1 µM]	0%	·	-15%
CCOc1ccc(C(=O)C(CN2CCOCC2)c2ccccc2)cc1 (configuration not stated)	10µM*	-5%	26µM*	?	6.5µM*	?
CCOC(=O)C1=C(Cc2ccc(C)cc2)C(=O)c2ccccc2C1=O	·	8.9µM*	·	·	3%	·
CN(C)c1ccc(/C=C/c2c(Cl)cnc3ccccc23)cc1	-11%	·	·	-15%	·	·
COC(=O)c1ccc(CSc2ccc3nnc(-c4ccccn4)n3n2)o1	-11%	40µM*	·	-4%	·	-25%
CN1CCC(NC(=O)c2cc(-c3cccc(Br)c3)nc3ccccc23)CC1	-1%	20%	?	-21%	10µM*	-5%
Cc1ccc(NS(=O)(=O)c2ccc(Cl)c(C(=O)Nc3ccccc3-c3nc4ccccc4[nH]3)c2)cc1C	?	5%	?	10µM*	?	-46%
Cc1cc2nc(N3CCC(NC(C)c4nc(-c5ccccn5)no4)CC3)nc(C)c2cc1C (configuration not stated)	-17%	·	·	-13%	·	-4%
CC1(C)CC(=O)C(C=Nc2cccnc2/N=C/C2=C(O)CC(C)(C)CC2=O)=C(O)C1	-7%	22µM*	-13%[46.1 µM]	-10%	0%[46.1 µM]	-6%
NC(=O)c1cccc(-c2ccnc3c2CC(C(=O)Nc2cccc(C(F)(F)F)c2)O3)c1 (configuration not stated)	-20%	·	·	-23%	·	28µM*
C[N+](C)(C)CC1CCCc2ccccc2C1=O (configuration not stated)	-9%	·	?	0%	?	?
CCOC(=O)C(=CNc1ccc(-c2ccco2)c(Cl)c1)C(=O)OCC	·	14µM*	·	·	·	-22%
COCCN1C=C2C(=O)C(C)(OC(=O)C3CCCC3)C(=O)C(c3ccccc3)=C2C=C1CCCC(=O)OC (configuration not stated)	-14%	14µM*	·	-11%	3%[14.2 µM]	-6%
O=C(CN1C(=O)COc2ccccc21)NCCc1ccc(Cl)cc1	-3%	15%	-17%[46.1 µM]	-5%	·	-23%
Cc1nc2nc(N)nn2c(C)c1C/C=C/c1ccccc1	i	16µM*	5%[46.1 µM]	-9%	-6%[46.1 µM]	-6%
C/C(=N\NC(=S)NC(C)C)c1ccco1	-5%	4µM*	?	-14%	3%	5%
COc1ccccc1C1CN(Cc2cccc(C)n2)Cc2ccccc2O1 (configuration not stated)	-19%	·	·	-7%	·	0%
COc1ccc(N2C(=O)NC(=O)/C(=C\c3ccc([N+](=O)[O-])s3)C2=O)cc1	355%	7.9µM*	-20%	i	-21%[46.1 µM]	-29%
CCOc1ccc(CNC(=O)c2cccn2-c2nnc(N3CCCCC3)s2)cc1OC	-24%	-10%	0%[46.1 µM]	-10%	·	-27%
COc1cccc(C2(CC(=O)N3CCCOc4c(cccc4OC)C3)CC(=O)N(C)C2=O)c1 (configuration not stated)	i	·	·	-12%	·	1%
CN(C)c1nc(NCc2ccccc2)nc(SCC(=O)Nc2ccc(Cl)c(Cl)c2)n1	·	3%	-21%	·	12µM*	?
Cc1csc2ncnc(N3CCN(C(=O)Nc4ccc(OC(F)(F)F)cc4)CC3)c12	·	13%	·	·	·	18µM*
CC(=O)Nc1ccc(-n2c(CCC(=O)O)ccc2-c2ccc(C)cc2)cc1	-17%	14µM*	24%[46.1 µM]	-5%	24%[46.1 µM]	3%
O=C(NC1CCN(Cc2ccccc2)CC1)c1cn(-c2ccccc2)nc1-c1cccnc1	?	1%	-3%[46.1 µM]	?	11µM*	-19%
N#C/C(=N/O)c1nc(-c2ccccc2)cs1	·	·	·	·	15%	·
SMILES	VACV mCherry inh	Sm TGR block	LASV entry inh	VACV Venus inh	Marburg entry inh	FMDV inh
CCN(C(=S)Nc1cccnc1)c1ccccc1	-4%	25µM*	11%	-5%	1%[46.1 µM]	-11%
C1=C(c2cn(-c3nc4ccccc4s3)nn2)CCCC1	1%	·	·	-3%	·	0%
O=P(c1ccccc1)(c1nc2ccccc2s1)N1CCOCC1 (configuration not stated)	·	50µM*	-8%	·	15%	18%
Cc1cc(C(=O)NCc2nnc3n2CCN(Cc2ccc(F)cc2F)CC3)c(C)o1	-2%	·	·	1%	·	-16%
Nc1c(S(=O)(=O)c2ccccc2)c2nc3ccccc3nc2n1/N=C/c1cccc(O)c1	·	3%	0%	11µM*	-16%	-27%
Cc1nc2ccccc2nc(C)c1=NOCc1cccc(F)c1	i	-3%	2.8µM*	?	?	?
CCCCC[C@@H](/C=C/C1C(=O)C=C[C@H]1C/C=C\CCCC(=O)OC)OC(C)=O (some centres not stated)	?	·	·	?	·	28µM*
CCN1C(=O)[C@H]2[C@@H](c3ccc(-c4ccc(F)cc4)cc3)N[C@@](CC(C)C)(C(=O)OC)[C@H]2C1=O	?	-13%	·	-25%	·	0%
O=C(CN1CCN(C(C(=O)Nc2ccc(Cl)cc2C(F)(F)F)c2ccccc2)CC1)NC1CC1 (configuration not stated)	·	-11%	·	·	·	-26%
CCCn1c(NC(=O)c2cccc(S(=O)(=O)N3CCCC3)c2)nc2ccccc21	·	4%	?	·	6.5µM*	32µM*
O=C1C=Cc2ccccc2C1=O	·	11µM*	1%	·	-1%	·
CCn1c(SCc2nc3scc(-c4ccccc4)c3c(=O)[nH]2)nnc1-c1ccc(Cl)cc1	-11%	-6%	6%	-8%	?	?
COc1ccc(Sc2ccc(/C=C3\C(=O)NN(c4ccccc4)C3=O)o2)cc1	i	-26%	0%	3%	?	40µM*
CCCCC[C@H](O)/C=C/[C@H]1C=CC(=O)[C@@H]1CCCCCCC(=O)O	-3%[3.33 µM]	·	·	-13%[3.33 µM]	·	-8%[6.7 µM]
Cc1ccc(-c2csc(NC(=O)Cc3ccc(F)cc3)n2)o1	-11%	7.1µM*	-5%	-13%	3%[46.1 µM]	4%
COc1ccc(C(=O)N/N=C/C23CC[C@@H](O)CC2(O)CC[C@@H]2[C@@H]3CCC3(C)C(C4=CC(=O)OC4)CCC23O)cc1 (some centres not stated)	·	-28%	·	·	·	?
O=C(NCC1CCCO1)c1cc(-c2ccncc2)nc2ccccc12 (configuration not stated)	-4%	-1%	-7%	-2%	2%	-17%
COC(=O)C1CCN(Cc2ccc3c(c2)CN(C(=O)c2ccc(-n4cnnn4)cc2)CCO3)CC1	5%	·	·	2%	·	2%
COc1ccccc1CNC(=O)c1cnc2sc(N3CCCCCC3)nn2c1=O	i	-5%	-4%[46.1 µM]	-21%	·	-24%

Compound activity (PubChem BioAssay)
